# Test results: publication PMC5540273 (PLoS ONE, 2017)
# Assays:
# Conditions in all cases: concentration: 1 μM, replicates: in singlicate; n = 1
# MYO3A = test system: MYO3A
# MYO3B = test system: MYO3B
# NDR1 = test system: T1, NDR1
# T1 construct: gene STK38
# NDR2 = test system: NDR2
# NEK10 = test system: NEK10
# NEK11 = test system: NEK11
# NEK1 = test system: NEK1
# NEK2 = test system: NEK2
# NEK3 = test system: NEK3
# NEK4 = test system: NEK4
# NEK5 = test system: NEK5
# NEK6 = test system: NEK6
# NEK7 = test system: NEK7
# NEK9 = test system: NEK9
# NIK = test system: T2, NIK
# T2 construct: gene MAP3K14
# NIM1 = test system: T3, NIM1
# T3 construct: gene MGC42105
# NLK = test system: NLK
# OSR1 = test system: T4, OSR1
# T4 construct: gene OXSR1
# PAK1 = test system: PAK1
# PAK2 = test system: PAK2
# 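Also: KINOMEscan kinase panel screen.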
SMILES,%Inh (MYO3A),%Inh (MYO3B),%Inh (NDR1),%Inh (NDR2),%Inh (NEK10),%Inh (NEK11),%Inh (NEK1),%Inh (NEK2),%Inh (NEK3),%Inh (NEK4),%Inh (NEK5),%Inh (NEK6),%Inh (NEK7),%Inh (NEK9),%Inh (NIK),%Inh (NIM1),%Inh (NLK),%Inh (OSR1),%Inh (PAK1),%Inh (PAK2)
CN1c2ccc(-c3ccc(C(N)=O)cc3)cc2-c2[nH]ncc2S1(=O)=O,0%,11%,26%,3%,0%,0%,0%,0%,35%,0%,0%,0%,0%,0%,12%,0%,8%,0%,11%,22%
Fc1ccc(-c2nc[nH]c2-c2ccncc2)cc1 [SB-217360],0%,6%,30%,9%,24%,0%,0%,0%,11%,0%,0%,0%,0%,0%,20%,4%,49%,0%,23%,25%
CC(=O)c1c(C)c2cnc(Nc3ccn(C)n3)nc2n(C2CCCC2)c1=O,0%,0%,0%,4%,15%,0%,0%,0%,22%,0%,18%,0%,0%,0%,0%,2%,25%,0%,0%,0%
COc1ccc2cc(-c3nc(-c4ccccc4C(C)C)[nH]c3-c3ccncc3)ccc2c1 [SB-660566],0%,0%,18%,0%,45%,4%,41%,0%,0%,15%,0%,2%,0%,4%,0%,13%,29%,3%,25%,28%
CCCCc1nn2ncccc2c1-c1ccnc(NC2CC2)n1 [GW684374],23%,0%,8%,10%,0%,0%,3%,0%,0%,0%,4%,0%,0%,4%,0%,1%,68%,0%,6%,0%
O=C(Nc1n[nH]c2nc(-c3ccco3)c(Br)cc12)C1CCN(Cc2ccccc2)C1.O=C(O)[C@H](O)[C@@H](O)C(=O)O (centres unmarked) [SB-742034],17%,7%,8%,17%,0%,1%,0%,5%,47%,8%,0%,1%,11%,0%,0%,0%,0%,5%,3%,35%
Cc1cnc(N)c(/C=C/c2cncc(C(=O)NCCc3ccc(Cl)cc3Cl)c2)c1.Cl [GSK190937],6%,0%,21%,21%,13%,0%,5%,10%,0%,0%,9%,0%,0%,0%,10%,18%,7%,0%,4%,10%
CNCc1ccc2nc(NC(=O)c3ccc(C(C)(C)C)cc3)cn2c1,2%,0%,34%,3%,20%,34%,28%,2%,18%,7%,0%,2%,10%,3%,28%,3%,1%,22%,7%,26%
COc1ccc(Nc2nccc(N3CCC(NC(=O)C(C)c4ccc(Cl)cc4)C3)n2)cc1 (centres unmarked) [GSK1379735],0%,7%,0%,0%,7%,0%,0%,13%,0%,10%,32%,0%,6%,2%,12%,13%,14%,0%,16%,38%
COc1cccc(NC(=O)Nc2ccc(C)c(-c3ccc(C(=O)Nc4ccncc4)cc3)c2)c1 [GSK1398474],0%,0%,51%,0%,47%,0%,25%,0%,7%,15%,2%,3%,0%,12%,0%,0%,30%,6%,29%,16%
Cc1ccc(NC(=O)c2ccc(Cl)cc2)cc1-c1ccc(C(=O)Nc2ccncc2)cc1 [GSK1398467],16%,0%,0%,0%,0%,0%,0%,5%,15%,0%,0%,0%,0%,0%,3%,5%,38%,0%,0%,0%
CC(C)c1cc(-c2ccc3c(N)n[nH]c3c2)nc(N)n1 [GSK2250882],9%,0%,17%,0%,8%,0%,0%,0%,0%,0%,0%,0%,0%,18%,0%,10%,19%,16%,20%,16%
COc1ccc(Nc2nccc(N3CCC(NC(=O)c4cc5ccccc5s4)C3)n2)cc1 (centres unmarked) [GSK1379738],11%,0%,0%,0%,16%,0%,2%,1%,15%,0%,19%,0%,0%,0%,1%,9%,20%,0%,2%,0%
Cc1ccccc1-c1cc(-c2c[nH]nc2-c2ccccn2)ccn1 [GW680061],0%,0%,0%,0%,4%,11%,0%,0%,0%,11%,9%,0%,0%,0%,28%,18%,15%,9%,0%,5%
COc1ccc(-c2coc3ccc(-c4nnc(C)o4)cc23)cc1,0%,12%,8%,9%,47%,0%,0%,0%,21%,17%,0%,0%,0%,0%,0%,0%,0%,1%,23%,0%
CC(=O)c1c(C)c2cnc(Nc3ccc(N4CCNCC4)cn3)nc2n(C2CCCC2)c1=O,11%,0%,0%,0%,13%,0%,0%,0%,36%,0%,1%,0%,0%,0%,3%,0%,29%,0%,0%,0%

SMILES,%Inh (MYO3A),%Inh (MYO3B),%Inh (NDR1),%Inh (NDR2),%Inh (NEK10),%Inh (NEK11),%Inh (NEK1),%Inh (NEK2),%Inh (NEK3),%Inh (NEK4),%Inh (NEK5),%Inh (NEK6),%Inh (NEK7),%Inh (NEK9),%Inh (NIK),%Inh (NIM1),%Inh (NLK),%Inh (OSR1),%Inh (PAK1),%Inh (PAK2)
CNC(=O)c1ccc(C)c(-n2c(C)cc(OCc3ccc(F)cc3F)c(Br)c2=O)c1,0%,0%,0%,0%,0%,0%,0%,0%,12%,0%,0%,0%,2%,0%,0%,0%,0%,0%,2%,0%
COC(=O)c1cccc(NC(=O)NC2CCN(c3ccnc(Nc4ccc(OC)cc4)n3)C2)c1 (centres unmarked) [GSK1379746],1%,0%,0%,0%,24%,8%,0%,0%,14%,0%,23%,0%,0%,0%,8%,53%,35%,0%,0%,0%
COC(=O)C(NC(=O)NC1CCN(c2ccnc(Nc3ccc(F)cc3)n2)C1)c1ccccc1 (centres unmarked) [GSK1379712],0%,0%,14%,32%,0%,0%,2%,0%,9%,0%,6%,0%,0%,16%,4%,37%,2%,0%,0%,1%
Fc1ccc(-c2nc3n(c2-c2ccncc2)CCS3)cc1 [GI98581],12%,0%,0%,0%,14%,9%,0%,0%,6%,38%,8%,6%,0%,8%,2%,10%,64%,5%,0%,6%
Cc1cccc2c(-c3ccncn3)c(-c3ccc(F)cc3)nn12 [GW515532],0%,0%,0%,0%,0%,0%,0%,23%,0%,0%,0%,0%,0%,5%,1%,14%,44%,10%,13%,8%
Cc1ccc(-c2nc(Nc3ccncc3)c3ccccc3n2)s1 [GSK189015],0%,0%,0%,0%,4%,0%,0%,20%,5%,0%,9%,1%,16%,15%,4%,0%,53%,9%,11%,11%
Cc1c(Cn2c(C)c(C)n3c(=O)cc(N4CCOCC4)nc23)cccc1C(F)(F)F [GSK2328680],0%,0%,0%,2%,0%,5%,0%,8%,0%,19%,0%,0%,0%,12%,9%,11%,12%,11%,0%,0%
O=c1cc(N2CCOCC2)nc2n(Cc3ccccc3F)ccn12 [GSK2297428],13%,0%,34%,0%,1%,0%,0%,0%,0%,0%,0%,0%,0%,0%,0%,2%,0%,0%,21%,0%
COc1ccc(CSc2nnc(-c3ccc4c(c3)CCO4)o2)cc1,0%,0%,0%,0%,0%,0%,10%,0%,26%,0%,0%,0%,0%,0%,0%,0%,0%,0%,18%,9%
CSc1ccc(-c2nc3n(c2-c2ccncc2)CCC3)cc1 [SKF-105561],1%,8%,21%,4%,0%,36%,0%,3%,23%,6%,0%,1%,3%,0%,0%,18%,23%,19%,0%,39%
Cl.Cl.Cl.N#Cc1ccc(CCNc2nccc(-c3cccc(CN4CCNCC4)c3)n2)cc1 [GSK2137462],2%,0%,4%,0%,1%,0%,0%,15%,0%,0%,33%,0%,0%,27%,0%,3%,24%,9%,24%,21%
COc1cccc(CNC(=O)NC2CCN(c3ccnc(Nc4ccc(F)cc4)n3)C2)c1 (centres unmarked) [GSK1379723],0%,0%,0%,0%,0%,0%,0%,18%,5%,22%,21%,0%,2%,0%,24%,14%,3%,10%,1%,0%
Nc1ncnc2occ(-c3ccc4c(c3)CCN4C(=O)Cc3cc(F)ccc3F)c12 [GSK2645446],26%,0%,11%,0%,1%,2%,0%,70%,0%,0%,22%,0%,0%,4%,17%,8%,0%,0%,0%,4%
FC(F)(F)c1ccccc1-c1cc(-c2c[nH]nc2-c2ccccn2)ccn1 [GW679396],10%,0%,22%,0%,9%,10%,0%,19%,0%,0%,4%,0%,1%,4%,13%,4%,18%,0%,6%,2%
CC(=O)c1cccc(NC(=O)NC2CCN(c3ccnc(Nc4ccc(F)cc4)n3)C2)c1 (centres unmarked) [GSK1379710],43%,0%,12%,38%,0%,6%,3%,8%,8%,0%,35%,0%,0%,15%,0%,38%,25%,5%,8%,0%
